The list is not random: actives were taken first. Their share in the collection is about 2.4%.
B2AR arrestin – beta2AR (human) beta-arrestin recruitment activity; beta-arrestin recruitment to beta2AR, cell-based reporter; Potency, µM (top dose mostly 46.1 µM), for the others: top-dose activation, most hits filed as activators; hit rate 0.02% among 330,000; active = well fitted activation curve with a large enough effect; inconclusive = small, poorly fitted or top-dose-only effect;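 note: potency is the fitted concentration of half-maximal effect; 0% = DMSO controls and full agonism = EC100 isoproterenol or metaproterenol; nearly all actives have a fitted effect of over 65% in size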
Target sequence (P07550 whole entry, looked up): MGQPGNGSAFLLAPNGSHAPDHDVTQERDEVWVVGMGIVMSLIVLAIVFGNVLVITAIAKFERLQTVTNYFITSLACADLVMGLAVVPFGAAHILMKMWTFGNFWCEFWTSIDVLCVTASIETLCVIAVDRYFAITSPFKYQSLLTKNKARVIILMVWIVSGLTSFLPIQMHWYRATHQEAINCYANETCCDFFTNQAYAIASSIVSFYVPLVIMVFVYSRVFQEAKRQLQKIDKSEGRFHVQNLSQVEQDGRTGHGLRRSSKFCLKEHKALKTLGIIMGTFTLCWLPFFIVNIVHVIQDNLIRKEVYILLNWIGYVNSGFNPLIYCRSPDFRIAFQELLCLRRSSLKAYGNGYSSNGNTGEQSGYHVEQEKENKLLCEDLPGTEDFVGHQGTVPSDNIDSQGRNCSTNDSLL
D2 antagonist – antagonizes the human D2 dopamine receptor. P14416. HEK293 TREx D2 cells, calcium flux, dopamine EC80. inhibition, % at 10 µM. hit rate 2% among 340,000. AID 485344; in the data active = inhibition above about 30%; inactive = below that, where a call was filed; note: 0% is about no effect
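Cells plated overnight at 30 C with tetracycline; no-wash calcium dye, 30–90 min RT; 10 s baseline; compound pinned; 180 s read; EC80 dopamine added; another 180 s read.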
D2 ag-1 – D2 dopamine receptor (human) agonism. P14416. HEK293 T-REx D2 cells, calcium flux agonist mode. activation, % at 2 µM. hit rate 0.53% among 340,000. AID 485358;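 active = activation over 3 SD above normal in the single-dose calcium agonist read, cut at about 30% in these data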; note: 0% is about no effect
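HEK293 Trex D2 cells, tetracycline-induced, o/n 30 C 5% CO2; no-wash Ca dye, RT 30–90 min; 10-cycle baseline, 23 nl cpd added, kinetic Ca read 180 s; agonist hits = positive Ca response.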
D2 PAM-1 – human D2 receptor positive allosteric modulation; P14416; DiscoveRx D2 beta-arrestin cells, luminescence, 90 min; 100% = 57 uM dopamine signal; potentiation, % (no concentration beside the values); hit rate 0.23% among 360,000; in the data active = potentiation above about 50%; inconclusive = mostly about 30% to 49%
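PathHunter beta-arrestin assay in DiscoveRx D2 cells. Compounds were added with an EC20 of dopamine (50 nM final) for 90 min at 37 deg C. Luminescence was read 1 h after detection reagent, with 57 uM dopamine as the EC100 control.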
D2 PAM-2 – positively modulates the human D2 dopamine receptor allosterically | P14416 | HEK293 T-REx D2, calcium flux, EC20 dopamine potentiation | potentiation, % at 10 µM | hit rate 0.34% among 340,000 | AID 485347;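 active = potentiation over 3 SD above the plate norm, cut at about 30% in these data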; note: 0% is about no effect
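Tetracycline-induced Hek293 Trex D2 cells, force-coupled to calcium, loaded with no-wash calcium dye. Compound added with 180 s kinetic read for agonism, then EC20 dopamine and a further 180 s read for potentiation.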
D2 ag-2 – human D2 receptor agonism in beta-arrestin assay. P14416. DiscoveRx PathHunter D2 beta-arrestin, luminescence, 90 min; 100% = 57 uM dopamine signal. activation, % (concentration not given with the values). hit rate 0.084% among 360,000. AID 624465; in the data active = activation above about 40%; inconclusive = between about 15% and that limit
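DiscoveRx PathHunter D2 beta-arrestin cells (2,100/well) attached overnight, then compound-stimulated 90 min at 37 C in HBSS/10 mM HEPES/0.1% Tween-20 buffer; beta-galactosidase complementation read by luminescence after 1 h at ambient temperature. Dopamine 57 uM final (EC100) as control.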
Active calls of the source: *; ? = inconclusive; · = no result shown.

SMILES | B2AR arrestin | D2 antagonist | D2 ag-1 | D2 PAM-1 | D2 PAM-2 | D2 ag-2
Cc1cccc(S(=O)Cc2ccc(C(=O)NC3CCN(Cc4ccccc4)CC3)o2)c1 (centres undefined) | 0% | 44* | 0 | -35 | -19 | -7
COc1ccc2nc(NC(=O)c3ccccc3F)sc2c1 | 0% | -15 | 0 | -6 | 4 | 1
COC(=O)C1=C(C)N(c2ccc(Cl)c(Cl)c2)C(=O)C1 | 0% | 32* | 1 | -23 | -4 | -3
Cc1csc2ncc(C(=O)Nc3ccccc3F)c(=O)n12 | 0% | 0 | 0 | -6 | 20 | -7
COc1cc(OC)cc(C(=O)NNC(=O)C2CSC3(C)CCC(=O)N23)c1 (centres undefined) | 0% | -30 | 0 | 2 | -12 | -1
O=C(CCCCCCN1C(=O)c2ccccc2C1=O)NC1CCCCC1 | -1% | 32* | 1 | 3 | -2 | -4
COc1ccc([N+](=O)[O-])cc1NC(=O)C(C)OC(=O)CSC(C)C(=O)Nc1cc(C)on1 (centres undefined) | 0% | 36* | 0 | -24 | 8 | -7
CC(=O)Nc1ccc(NC(=O)CSc2nnc(NC(=O)Cc3ccc(F)cc3)s2)cc1 | -1% | 34* | 0 | -6 | -21 | -2
CCN1CCN(S(=O)(=O)c2ccc(Cl)c(C(=O)NC3CCCC3)c2)CC1 | 0% | 47* | 0 | -6 | -7 | 3
COc1ccc(NC(=O)NCCCN2CCc3ccccc3C2)cc1 | -1% | 43* | 1 | -9 | -34 | 4
CCc1cccc(NC(=O)Nc2cccs2)c1 | 0% | 32* | 1 | -38 | -11 | 1
CC(C)(CNC(=O)c1ccc(-c2ccccc2Cl)o1)N1CCOCC1 | -2% | 40* | -1 | -20 | -5 | -4
CC1=CC(C)(C)Nc2ccc(OC(=O)CN3C(=O)c4cccc5cccc(c45)C3=O)cc21 | 9% | -15 | -1 | ? | -1 | 14
CCc1cccc(OCC(=O)Nc2ccc(C)c(S(=O)(=O)N3CCCCCC3)c2)c1 | 0% | 31* | 1 | 1 | 1 | -1
Cc1cccc(NC(=O)CN(C)CC(=O)NC(c2ccccc2)c2ccccc2)c1C | 0% | 33* | -1 | -16 | -5 | 0
Cc1ccc2c(c1)N(CC(=O)NCCc1ccccc1)C(=O)CO2 | · | · | · | · | 4 | ·
Cc1cc(C)c2[nH]c(=O)c(C(c3nnnn3CC3CCCO3)N3CCCC(C)C3)cc2c1 (centres undefined) | 0% | -3 | 2 | -8 | 1 | -4
Cc1ccc(C)c(OCCN2C(=O)NC3(CCc4ccccc4C3)C2=O)c1 (centres undefined) | 7% | 33* | 1 | -27 | -3 | -4
CCCCOc1ccc(C(=O)N/N=C/c2ccc(OCCN3CCCCC3)c(OC)c2)cc1 | 0% | 4 | 0 | 9 | -2 | -4
O=C1C=C(c2cccc3c2Oc2ccccc2S3)C[C@@H](c2ccc(Cl)cc2)C1 | 0% | -6 | 1 | -3 | -6 | -2
CCc1nc(C)cn1S(=O)(=O)c1cc(Br)c(C)cc1OC | 0% | -7 | -1 | -12 | 18 | -1
COc1cccc(CC(=O)Nc2sc3c(c2C(N)=O)CCCC3)c1 | -1% | 39* | 0 | -1 | -9 | 2
O=C(N/N=C/c1ccc(OC(F)F)cc1)C1=COCCO1 | 0% | -24 | 2 | -8 | -8 | -3
O=C(NC1CC2CCCC(C1)N2Cc1ccccc1)C1CCCCC1 (centres undefined) | 0% | 22 | 0 | -19 | -23 | 1
CC(=O)c1c(NCCc2ccccc2)cc(C)oc1=O | 0% | -15 | -4 | -7 | 6 | -2
SMILES | B2AR arrestin | D2 antagonist | D2 ag-1 | D2 PAM-1 | D2 PAM-2 | D2 ag-2
COc1cccc(-c2nnc(SCC(=O)Nc3cc(C)ccc3OC)n2N)c1 | 0% | 4 | 0 | -17 | -18 | -1
CCOC(=O)C1=CCN(S(=O)(=O)c2ccccc2Br)C1c1ccc(F)cc1 (centres undefined) | · | · | · | -5 | · | -6
CCOc1ccc(S(=O)(=O)N(C(=O)c2ccco2)c2cc3sc(=O)oc3c3ccccc23)cc1 | 0% | -1 | 0 | 150* | 3 | ?
CC(=O)Oc1oc(-c2ccccc2)nc1/C=N/c1ccccn1 | -1% | -5 | 1 | -11 | -1 | 2
COc1cc(-c2nc3ccccn3c2/N=C/c2cc(OC)c(OC)c(OC)c2)ccc1O | · | · | · | 52* | · | 6
CN(C)c1ccc(/C=C/C(=O)c2ccc3c(c2)OCO3)cc1 | 0% | -52 | 68* | 10 | -17 | -3
O=[N+]([O-])c1cccc(-c2ccc(CN3CCCCC3)o2)c1 | 0% | 81* | 1 | -19 | -27 | -8
COc1ccc(CCNC(=O)[C@@H](NC(N)=O)C(C)C)cc1 | 0% | 50* | 10 | -21 | -1 | 0
Clc1cccc(OCCN2CCCC2)c1 | 0% | 26 | 0 | -8 | -14 | 2
COc1ccccc1C(=O)Oc1cc(N)n(S(=O)(=O)c2ccccc2)n1 | 0% | 8 | 1 | -1 | 12 | -3
CC(OCC(O)CN(C)CCOc1ccccc1)c1ccc(Cl)cc1 (centres undefined) | 0% | 26 | 32* | 17 | -23 | 6
Cc1ccc([N+](=O)[O-])cc1N/C=C1\CCCCC1=O | -1% | 52* | -1 | -6 | 11 | -2
CCN(CC)S(=O)(=O)c1ccc(N2CCc3ccccc3C2)nc1 | 0% | -5 | -2 | -16 | 34* | -9
CN1CCc2c(sc(/N=C/c3c[nH]c4ccccc34)c2C(N)=O)C1 | 3% | 13 | 1 | -17 | -9 | -4
Cc1ccccc1C(=O)NCCNc1ccc([N+](=O)[O-])cc1 | 0% | 33* | 0 | -6 | 0 | -4
COc1ccc(C(=O)c2c3ccccc3[n+]([O-])n2Cc2ccc(C(N)=O)cc2)cc1 | 0% | 1 | -1 | 2 | -13 | -1
O=C(Cc1ccccc1)N/N=C/c1cc(Br)cc(Br)c1O | -1% | · | · | -15 | · | -6
CC1(C(=O)Nc2ccccc2)CCN1C(=O)C1(c2ccc(Cl)cc2)CC1 (centres undefined) | · | · | · | -5 | · | -4
